Screening data from PubChem.
The list is not random: actives were taken first. Their share in the collection is about 2.3%.
aSyn yeast inh – rescues yeast growth from alpha-synuclein toxicity. hit rate 0.14% among 370,000. Potency, µM (series often up to 46.1 µM), for the others: top-dose growth rescue (activation), actives largely listed as activators. Yeast expressing alpha-synuclein, growth rescue, BacTiter-Glo, 24 h; also: potency is read from the fitted curve at half-maximal effect; % of control where 0% means no effect; nearly all actives have a fitted effect of over 65% in size
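Readout is rescue of growth in alpha-synuclein-expressing yeast, so inhibitors of toxicity appear as activators. Growth after 24 hr at 30 deg C in galactose medium is quantified by luminescence.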
TDP-43 yeast inh – inhibitors of TDP-43 toxicity in yeast; TDP-43 expressing yeast growth rescue, BacTiter-Glo, 24 h; Potency, µM (top dose mostly 46.1 µM), without a hit: at the top dose growth rescue (activation), most hits filed as activators; hit rate 1.8% among 410,000; AID 652104; also: potency is read from the fitted curve at half-maximal effect; % of control where 0% means no effect; nearly all actives have a fitted effect of over 50% in size
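Yeast cells expressing TDP-43 under galactose induction are exposed to compounds for 24 hr at 30 deg C. BacTiter-Glo luminescence measures growth, so protective compounds score as activators.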
Abeta rescue – compounds reversing amyloid beta toxicity in yeast | hit rate 0.063% among 410,000 | yeast expressing A-beta42, growth rescue, OD600, 48 h; response scale: 0% DMSO, 100% iron-clioquinol control | Potency, µM (series often up to 46.1 µM), usual class: activators; also: potency is read from the fitted curve at half-maximal effect; nearly all actives have a fitted effect of over 55% in size
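Growth rescue measured by 600 nm absorbance after 48 h yeast culture at 30 C with compound. Values normalized between DMSO and an equimolar ferric chloride plus clioquinol control.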
Akt phos inh – blocks phosphorylation of Akt; Neuro2A IGF-stimulated pAkt S473 HTRF, 20 min; stronger effect = lower value; activity change, % for hits at 50 µM; hit rate 0.32% among 360,000; in the data active = activity change below about -80%; inconclusive = mostly about -51% to -80%; also: % is scaled to controls: 0 for no effect and ±100 for the full control effect
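Neuro2A cells in DMEM with 0.5% FBS, overnight at 37 deg C, given compound at single 50 µM final, then IGF (6 nM final) for 20 min at 37 deg C. Lysed; phospho-Akt Ser473 by HTRF after 24 h, 665/615 ratio.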
FUS suppressor – rescues growth of FUS-expressing yeast; S. cerevisiae FUS-expressing, growth rescue, OD600, 24 h; Potency, µM (highest dose often 76.6 µM), most hits filed as activators; hit rate 0.24% among 390,000;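 also: potency is read from the fitted curve at half-maximal effect; plate controls were DMSO vehicle for no effect and reference control for full effect; nearly all actives have a fitted effect of over 55% in size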
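Restored growth of FUS-toxic S. cerevisiae, read as 600 nm absorbance after 24 h at 30C in galactose medium (starting OD 0.005). Controls CP55940 and DMSO.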
Starred values were filed as active, the others as inactive; [ ] = dose if it differs, or a comment. Unless noted, calls follow the shape of the dose curve; as a rule, active = well fitted curve in the direction sought with a large enough effect; inconclusive = small, poorly fitted or top-dose-only effect, or another doubt; inactive = no such curve, though single readings can be large; an effect the other way counts as inactive or inconclusive.

What do the screens show for `O=C(/C=C\c1ccc(-c2ccccc2)o1)c1ccccc1`?
aSyn yeast inh: 1.7%; TDP-43 yeast inh: 2.2%; Abeta rescue: inactive; Akt phos inh: inactive; FUS suppressor: inactive

Results for CSc1ccc(CCNC(=O)CCc2c(C)nc3c(-c4ccccc4)c(C)nn3c2C)cc1 ?
TDP-43 yeast inh: inconclusive; Abeta rescue: inactive; FUS suppressor: inactive

How did CCCn1ccc2c(OCC(=O)NCc3ccccc3Cl)cccc2c1=O do in these assays?
TDP-43 yeast inh: 22.0%; Abeta rescue: inactive; FUS suppressor: inactive

What do the screens show for `O=C(NCCC1=CCCCC1)c1ccc2c(c1)N(Cc1ccccc1)C(=O)c1ccccc1S2(=O)=O`?
TDP-43 yeast inh: 25.0%; Abeta rescue: inactive; FUS suppressor: inactive

How did COc1cccc(NC(=O)Cn2c(=O)n(-c3ccccc3)c(=O)c3c2c2cc(OC)ccc2n3C)c1 do in these assays?
TDP-43 yeast inh: 3.8%; Abeta rescue: inactive; FUS suppressor: inactive

Results for CCc1ccc(C(=O)c2cn(CC(=O)Nc3cc(OC)ccc3OC)c3ccc(Cl)cc3c2=O)cc1 ?
TDP-43 yeast inh: 10.5%; Abeta rescue: inactive; FUS suppressor: inactive

How did COc1cccc(Oc2cncnc2-c2ccc(OC)cc2O)c1 do in these assays?
aSyn yeast inh: inconclusive; TDP-43 yeast inh: 20µM*; Abeta rescue: inactive; Akt phos inh: inactive; FUS suppressor: inactive

Results for Cc1ccc(C(=O)NCC(c2ccco2)S(=O)(=O)c2ccccc2)cc1C (configuration not stated) ?
TDP-43 yeast inh: 12.2%[9.22 µM]; Abeta rescue: inactive; FUS suppressor: inactive

What do the screens show for `COc1cccc(C(=O)NCCc2sc(-c3cccc(C)c3)nc2C)c1`?
aSyn yeast inh: -8.2%; TDP-43 yeast inh: 25.1µM*; Abeta rescue: inactive; FUS suppressor: inconclusive

What do the screens show for `CCOC(=O)C1CCN(C(=O)c2cc3sc(C)cc3n2C)CC1`?
TDP-43 yeast inh: 17.1%; Abeta rescue: inactive; FUS suppressor: inactive

How did Cc1ccc(CNC(=O)c2ccc(N3CCC4(CC3)CC(c3ccccc3)=NO4)c(NC(=O)c3ccco3)c2)cc1 do in these assays?
aSyn yeast inh: -1.9%; TDP-43 yeast inh: 20.8%; Abeta rescue: inactive; Akt phos inh: inactive; FUS suppressor: 17.8µM*

How did COc1ccc(C2C(C(=O)Nc3cccc(C)n3)c3ccccc3C(=O)N2C)cc1 (configuration not stated) do in these assays?
aSyn yeast inh: -1.8%; TDP-43 yeast inh: -4.5%; Abeta rescue: inactive; Akt phos inh: -109.7%*; FUS suppressor: inactive

Results for Clc1ccc(-c2nnc(-c3cccnc3)o2)cc1 ?
aSyn yeast inh: -3.6%; TDP-43 yeast inh: 12.6µM*; Abeta rescue: inactive; Akt phos inh: inactive; FUS suppressor: inactive

How did O=C(c1cc(=O)c2ccccc2o1)N1CCN(c2ccccc2F)CC1 do in these assays?
aSyn yeast inh: 6.4%; TDP-43 yeast inh: 14.1µM*; Abeta rescue: inactive; Akt phos inh: inactive; FUS suppressor: inactive

Results for COc1cc(/C=C/c2nc(N)nc(-c3ccccc3O)n2)cc(OC)c1OC ?
aSyn yeast inh: -1.0%; TDP-43 yeast inh: -8.6%; Abeta rescue: inactive; Akt phos inh: inactive; FUS suppressor: inactive

What do the screens show for `Cc1ccc(NC(=O)COc2ccccc2)cc1S(=O)(=O)N1CCCCCC1`?
aSyn yeast inh: -3.9%; TDP-43 yeast inh: 25.9%; Abeta rescue: inactive; Akt phos inh: inactive; FUS suppressor: inactive

How did Cc1ccc(C(=O)Oc2cccc(NC(=O)c3ccccc3)c2)cc1C do in these assays?
aSyn yeast inh: 0.0%; TDP-43 yeast inh: 11.6%; Abeta rescue: inconclusive; Akt phos inh: inactive

Results for CCOc1ccc(Cl)cc1-c1cc(C(=O)NCc2ccccc2)[nH]n1 ?
aSyn yeast inh: 27.1%; TDP-43 yeast inh: inconclusive; Abeta rescue: inactive; Akt phos inh: inactive; FUS suppressor: inconclusive

How did O=C(c1cc2ccccc2o1)N1CCN(S(=O)(=O)c2c(F)cccc2F)CC1 do in these assays?
aSyn yeast inh: 10.3%; TDP-43 yeast inh: 14.1µM*; Abeta rescue: inactive; Akt phos inh: inactive; FUS suppressor: inactive

How did CCOC(=O)[C@@H]1[C@H]2COc3ccc(Br)cc3[C@@H]2N2C(=O)N(c3ccccc3)C(=O)[C@@]12C do in these assays?
aSyn yeast inh: inconclusive; TDP-43 yeast inh: 35.5µM*; Abeta rescue: inactive; Akt phos inh: inactive; FUS suppressor: inactive

How did CCOc1ccc(NC(=O)Cn2c(=O)n(Cc3ccc4c(c3)OCO4)c(=O)c3ccc(C(=O)NC4CCCCC4)cc32)cc1 do in these assays?
aSyn yeast inh: -0.3%; TDP-43 yeast inh: 12.8%; Abeta rescue: inactive; FUS suppressor: inactive

How did CC(C)c1cnc2c(c1SCC(=O)NCc1ccccc1)c(=O)n(C)c(=O)n2C do in these assays?
TDP-43 yeast inh: 21.1%; Abeta rescue: inactive; FUS suppressor: inactive

Results for COc1cc2c(cc1NC(=O)COc1ccc(Cl)cc1Br)oc1ccccc12 ?
TDP-43 yeast inh: -5.4%; Abeta rescue: inactive; FUS suppressor: inactive

What do the screens show for `Cc1cccc(NS(=O)(=O)c2ccc3c(c2)CC(C)N3C(=O)C2CCC2)c1C` (configuration not stated)?
TDP-43 yeast inh: 20µM*; Abeta rescue: inactive; FUS suppressor: inconclusive

What do the screens show for `COc1cccc(NC(=O)Cn2c(=O)n(CCCCC(=O)NCc3ccc4c(c3)OCO4)c(=O)c3ccccc32)c1`?
TDP-43 yeast inh: 4.6%; Abeta rescue: inactive; FUS suppressor: inactive

Results for Cc1cc(-n2c(SCc3ccccc3F)nc3[nH]ncc3c2=O)ccc1Cl ?
TDP-43 yeast inh: 2.3%; Abeta rescue: inactive; FUS suppressor: inactive

What do the screens show for `COc1ccc(C)cc1S(=O)(=O)N1CCC(C)CC1`?
aSyn yeast inh: 6.6%; TDP-43 yeast inh: 19.0%; Abeta rescue: inactive; Akt phos inh: inactive; FUS suppressor: inactive

What do the screens show for `COc1ccc(C(=O)COC(=O)/C=C/c2ccccc2[N+](=O)[O-])cc1`?
aSyn yeast inh: 7.6%; TDP-43 yeast inh: 19.2%; Abeta rescue: inactive; Akt phos inh: inactive

How did CC(C)[C@@H]1CC[C@@H](C)c2c(-c3ccccc3)n[nH]c21 do in these assays?
aSyn yeast inh: inconclusive; TDP-43 yeast inh: 11.2µM*; Abeta rescue: inactive; FUS suppressor: inactive

Results for Cc1c(C(=O)NCc2ccc3c(c2)OCO3)oc2ccccc12 ?
aSyn yeast inh: 4.5%; TDP-43 yeast inh: 15.8µM*; Abeta rescue: inactive; Akt phos inh: inactive; FUS suppressor: inactive

How did CCC(C)c1ccc(NC(=S)NCCn2cc(Br)cn2)cc1 (configuration not stated) do in these assays?
aSyn yeast inh: -0.7%; TDP-43 yeast inh: -2.5%[0.397 µM]; Abeta rescue: 10µM*; Akt phos inh: inactive; FUS suppressor: inactive

What do the screens show for `CC[C@@H](C)C(NC(=O)OC(C)(C)C)c1cn([C@@H](Cc2cc3ccccc3[nH]2)C(=O)N2CCN(C(=O)OC(C)(C)C)CC2)nn1` (some centres not stated)?
aSyn yeast inh: 10.8%; TDP-43 yeast inh: -2.9%; Abeta rescue: inactive; Akt phos inh: inactive; FUS suppressor: 14.1µM*

Results for Cc1cccc(OCCCC(=O)O)c1 ?
aSyn yeast inh: 13.0%; TDP-43 yeast inh: 0.9%; Abeta rescue: inactive[9.22 µM]; Akt phos inh: inactive; FUS suppressor: inactive

How did O=S(=O)(c1ccccc1)c1nnn2c1nc(Nc1ccccc1)c1cc(Cl)ccc12 do in these assays?
TDP-43 yeast inh: -25.8%; Abeta rescue: inactive; FUS suppressor: inactive
